# Measurements reported in PubChem BioAssay AID430 (Sanford-Burnham Center for Chemical Genomics, 2006).
# About 1,100 (1.7%) of roughly 63,000 compounds were called active. The full list was thinned out, with actives kept by preference. Potency and affinity values are given separately. Unmarked numbers belong to inactive results. No stated cut-off is given here; in the data, active means cytotoxicity above about 50%; inactive means the rest.
# Experiment: HPDE-C7 pancreatic duct cell viability loss – fluorescence, HTS (AID 430);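 further: cells exposed to compound for 48 hours before viability readout; 0% = vehicle and 100% = reference cytotoxic drug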
# Details: HPDE-C7 pancreatic duct cells viability, at 10 µM, stronger effect = higher value
row,Compound,cytotoxicity
1,Cc1nn(C(C)(C)C)c(OC(=O)c2cccs2)c1S(=O)(=O)c1ccccc1,54.2% (active)
2,COc1nc(Nc2cccc(C(F)(F)F)c2)nc(OC)n1,-28.1%
3,COc1cc(C2C3=C(Nc4ncnn42)c2ccccc2CC3)cc(OC)c1OC (stereo not given),73.5% (active)
4,COc1ccc(C(C)=O)c2c(O)cccc12,9.1%
5,Cc1ccnc(NC(=O)C2CCN(S(=O)(=O)c3cccc4nsnc34)CC2)c1,-8.3%
6,O=C(Nc1ccc(F)cc1)C1CCCN(S(=O)(=O)c2cccc3cccnc23)C1 (stereo not given),-10.4%
7,O=C(NCCC1=CCCCC1)C1CCCN(S(=O)(=O)c2cnc[nH]2)C1 (stereo not given),-2.1%
8,Cc1nn(-c2ccc(F)cc2F)c2c1-c1nc(N3CCCC3)ncc1CC2,3.8%
9,COc1ccc(CN2CCN(C(=O)c3cc(OC)c(OC)c(OC)c3)CC2)cc1OC,-11.1%
10,CCCCC(c1nnnn1CS(=O)(=O)c1ccc(C)cc1)N1CCN(c2ccccc2)CC1 (stereo not given),-30%
11,Cc1csc(SCC(=O)Nc2c(C)n(C)n(-c3ccccc3)c2=O)n1,3.8%
12,COc1ccc(C2(CCN)CC(C)N(C)CC2C)cc1 (stereo not given),-5.8%
13,Cc1[nH]c2ccc(-c3nnc(SCC(=O)N4CCCc5ccccc54)o3)cc2c1C,-10.5%
14,CCN1CCN(c2ncc(C(=O)Nc3ccccc3C(=O)OC)c3ccccc23)CC1,25.8%
15,O=C(CSc1nc2ccccc2o1)Nc1ccccc1,-13.9%
16,CC1CCN(C(=O)CSc2nc(N)c3c4c(sc3n2)CN(C)CC4)CC1,5.8%
17,Nc1nc(NC(=O)c2cccnc2)nn1-c1ccccc1,3.1%
18,O=C(Cc1nc2ccccc2[nH]1)NCc1ccco1,-7.1%
19,Cc1nc2cc(C(=O)OCC(=O)N(CC(C)C)C3CCS(=O)(=O)C3)ccc2n1-c1ccccc1 (stereo not given),-10.3%
20,O=C(c1ccco1)N1CCN(c2nc(C(F)(F)F)nc3c2nnn3Cc2ccccc2)CC1,11.6%
21,CC1=CC(C)(C)N(C(=O)c2ccc(F)cc2)c2cc3c(cc21)OCO3,-5.1%
22,CCOC(=O)CSC1=C(C#N)C(c2ccco2)C(C(=O)OCc2ccccc2)=C(C)N1 (stereo not given),58.8% (active)
23,C=CCn1c(NCCO)nc2sc3c(c2c1=O)CCC3,62.9% (active)
24,CN1CCN(c2ccccc2NC(=O)Cc2cn(C)c3ccccc23)CC1,-5.4%

row,Compound,cytotoxicity
1,CCCn1c(CNc2ccccc2O)nc2ccccc21,14.5%
2,CCCCn1c(NC(=O)CC)c(C#N)c2nc3ccccc3nc21,10%
3,c1ccc(C2=Nn3c(nnc3-c3cc(-c4ccccc4)n[nH]3)SC2)cc1,5.2%
4,Cn1c(-c2nonc2NC(=O)c2ccc(C(C)(C)C)cc2)nc2ccccc21,-0.1%
5,COc1ccccc1NC(=O)N(Cc1ccco1)Cc1cc2cccc(C)c2[nH]c1=O,0.1%
6,CCCCn1c(=O)[nH]c2ccccc21,9.9%
7,Cn1c(Cl)cnc1C1CC(=O)c2cc(Cl)ccc2O1 (stereo not given),69.6% (active)
8,Cc1ccc(C2CC(=O)NC(SCc3ccccc3)=C2C#N)o1 (stereo not given),10.6%
9,COCCn1nnnc1C(c1ccc(OC)cc1OC)N1CCN(c2ccccc2)CC1 (stereo not given),-2%
10,CCOC(=O)CNC(=O)CSc1nc2cccnc2n1C,-7.9%
11,CCOC(=O)c1sc(NC(=O)c2cccs2)cc1C,-16.1%
12,COc1ccc(C(C)=O)cc1COC(=O)c1c(C)noc1C,7.1%
13,CCn1c2ccccc2c2cc(Nc3cc(C)nc4ncnn34)ccc21,64.5% (active)
14,COCCNC(=O)C(c1ccccc1C)N(CCOC)C(=O)Cn1nnc2ccccc21 (stereo not given),4.3%
15,COc1ccc2c(C)nc(Nc3nc(C)cc(C)n3)nc2c1,-4.7%
16,COc1cccc(C2=CC(c3ccc(N(C)C)cc3)n3ncnc3N2)c1 (stereo not given),-4.9%
17,CCOC(=O)C1C(c2cccc(Cl)c2Cl)NC(=O)NC1(O)C(F)(F)F (stereo not given),-1.7%
18,COc1ccc(CCNC(=O)C2CCCN(S(=O)(=O)c3cccc4nonc34)C2)cc1OC (stereo not given),-21.9%
19,Cc1ccc2c(c1)N(CCCC(=O)NCC1COc3ccccc3O1)C(=O)CO2 (stereo not given),-5.2%
20,COc1ccc2c(C)nc(Nc3nc(C)cc(=O)[nH]3)nc2c1,80.7% (active)
21,Cc1ccc(-c2ccc(=O)n(CCC(=O)NCCN3CCCCC3C)n2)cc1 (stereo not given),5.1%
22,CC(Sc1ccccc1)C(=O)Nc1ccc(S(=O)(=O)N2CCOCC2)cc1 (stereo not given),-9.5%
23,Clc1ccccc1Cn1nnc2c(N3CCCC3)ncnc21,5%
24,CS(=O)(=O)c1ncc(Cl)c(C(=O)Nc2ccc(N3CCOCC3)cc2)n1,72.4% (active)

row,Compound,cytotoxicity
1,Nc1c(C(=O)NCCN2CCOCC2)c2nc3ccccc3nc2n1CCc1ccccc1F,0.5%
2,COc1ccc(-c2noc(-c3cc(Cl)ccc3Cl)n2)cc1OC,-2.3%
3,Cc1ccc2[nH]c(=O)c(CN(Cc3nnnn3C3CCCC3)C3CCCCC3)cc2c1,9.3%
4,c1ccc2c(c1)nc(N1CCOCC1)c1c3ccccc3[nH]c21,-21.6%
5,c1ccc(-c2cnc(CSc3ncnc4sccc34)o2)cc1,-9%
6,CCOc1ccc2nc(C)cc(C(=O)O)c2c1,33.6%
7,COc1cccc(C2=CC(c3ccccc3)n3nnnc3N2)c1 (stereo not given),53.7% (active)
8,COC(=O)c1ccc(Oc2ccc3nnc(C)n3n2)cc1,-7.1%
9,CCOc1ccc(NS(=O)(=O)c2cc(Cl)ccc2OC)cc1,-8.2%
10,CCOC(=O)N1CCN(S(=O)(=O)c2ccc(C(=O)Nc3ccc(F)cc3F)cc2)CC1,58% (active)
11,CCOc1cccc2cc(-c3nnc(-c4ccccc4)o3)c(=O)oc12,-14.9%
12,OC1CCCN(Cc2ccc3c(c2)Cc2ccccc2-3)C1 (stereo not given),-0.6%
13,O=C(Oc1ccc2c(c1)OCO2)c1ccncc1,10.6%
14,Cc1csc2nc(CCNS(=O)(=O)c3ccc4c(c3)OCCO4)cn12,3.5%
15,CCC(C)(C)n1nnnc1C(c1cc2ccc(C)cc2[nH]c1=O)N(Cc1cccnc1)Cc1ccco1 (stereo not given),23.4%
16,N#CCSc1nnc(COc2cccc3ccccc23)n1-c1ccccc1,37.6%
17,c1ccc(-n2nnnc2SCCCSc2nc3ccccc3s2)cc1,5.8%
18,COC(=O)c1[nH]c2cc(OC)c(OC)cc2c1NC(=O)c1cccc(OC)c1,-10.5%
19,COc1ccc(C)cc1NS(=O)(=O)c1ccc(NS(=O)(=O)c2ccc(NC(C)=O)cc2)cc1,-5.6%
20,CCN(CC)S(=O)(=O)c1ccc2c(c1)nc(SCC(=O)NC1CC1)n2-c1ccccc1OC,3.8%
21,O=C(Nc1ccc(N2CCN(c3ccc(O)cc3)CC2)cc1)Oc1ccccc1,50.7% (active)
22,Cc1nnc(SCc2ccc(Cl)cc2)n1CC1CCCO1 (stereo not given),2.4%
23,COc1ccc(OC)c(-c2cc(C(=O)Nc3cc(C)n(Cc4ccc(Cl)cc4)n3)no2)c1,62.5% (active)
24,Cc1c(C(=O)N(Cc2cccs2)C2CCS(=O)(=O)C2)oc2ccccc12 (stereo not given),-22.1%

row,Compound,cytotoxicity
1,O=C(O)COc1ccc2nsnc2c1Cl,-25.1%
2,Cc1nn(C)cc1C1C2=C(CC(C)(C)CC2=O)OC2=C1C(=O)CC(C)(C)C2,-12.3%
3,Cc1ccccc1-n1nnnc1-c1ccccc1,-2.5%
4,COc1ccc(NC(=O)CSc2nnc(-c3ccco3)n2C)cc1,-10.6%
5,Cc1nc(C)c(C(=O)C2=C(O)C(=O)N(CCN3CCOCC3)C2c2cccnc2)s1 (stereo not given),-12.6%
6,CCCc1cc(=O)[nH]c(SC(CC)C(=O)Nc2ccccc2C#N)n1 (stereo not given),-23.8%
7,CC1CCN(C(=O)CSc2nnc(-c3cc4ccccc4cc3O)n2Cc2ccco2)CC1,22.2%
8,Cc1ccc(C(C(=O)NC(C)(C)C)N(CC2CCCO2)C(=O)Cn2nnc(-c3ccc(C)o3)n2)cc1 (stereo not given),-0.4%
9,COC(=O)c1ccccc1S(=O)(=O)N(Cc1cc2ccc(OC)cc2[nH]c1=O)CC1CCCO1 (stereo not given),-2%
10,Cc1ccc2[nH]c(=O)c(CN(CCc3ccccc3)Cc3nnnn3CC3CCCO3)cc2c1 (stereo not given),9.4%
11,O=C(O)c1[nH]c2ccc(Cl)cc2c1CC(=O)N1CCN(C(=O)c2ccco2)CC1,-1%
12,O=C(Nc1ccccc1C(F)(F)F)N1CCN(c2ccc3nnc(-c4ccc(F)cc4)n3n2)CC1,13.1%
13,CCOC(=O)/C=C1\SCC(=O)N1CC(=O)Nc1ccccc1OC(F)F,2.3%
14,CCOC(=O)c1[nH]c2ccc(OC)cc2c1NC(=O)C(C)N1CCSCC1 (stereo not given),19.3%
15,Cc1ccccc1-c1nc(CS(=O)CC(=O)NCCCN(C)c2ccccc2)c(C)o1 (stereo not given),10.9%
16,Cc1cccc(CN2CCN(C(=O)c3ccccc3F)CC2)c1,5.3%
17,COc1cc(C2C3=C(CC(c4ccco4)CC3=O)Nc3ccccc3N2C(C)=O)cc(OC)c1OC (stereo not given),-7.9%
18,CCC(C)[C@@H](NC(=O)OC(C)(C)C)c1nnc(S(=O)(=O)Cc2cccc(C)c2)o1 (stereo not given in full),5.7%
19,CCOC(=O)Cc1csc(NC(=O)CCS(=O)(=O)Cc2ccccc2)n1,0%
20,CC(=O)O[C@@]12CO[C@@H]1C[C@H](O)[C@@]1(C)C(=O)[C@H](O)C3=C(C)[C@@H](OC(=O)[C@H](O)[C@@H](NC(=O)OC(C)(C)C)c4ccccc4)C[C@](O)([C@@H](OC(=O)c4ccccc4)[C@H]21)C3(C)C,51.5% (active)
21,Fc1ccc(-c2nnc(-c3ccc(Cl)cc3Cl)o2)cc1,1.1%
22,CS(=O)(=O)N1CCc2cc(-c3csc(NC(=O)Cc4cccs4)n3)ccc21,-7.8%
23,O=C(Nc1ccc(-c2noc(CCc3ccccc3)n2)cc1)c1cccnc1,58.7% (active)
